# Legend:
# Details in all cases: concentration: 1 μM, replicates: in singlicate; n = 1
# CSNK1G1 = test system: CSNK1G1
# CSNK1G2 = test system: CSNK1G2
# CSNK1G3 = test system: CSNK1G3
# CSNK2A1 = test system: CSNK2A1
# CSNK2A2 = test system: CSNK2A2
# CTK = test system: T1, CTK
# T1 construct: gene MATK
# DAPK1 = test system: DAPK1
# DAPK2 = test system: DAPK2
# DAPK3 = test system: DAPK3
# DCAMKL1 = test system: T2, DCAMKL1
# T2 construct: gene DCLK1
# DCAMKL2 = test system: T3, DCAMKL2
# T3 construct: gene DCLK2
# DCAMKL3 = test system: T4, DCAMKL3
# T4 construct: gene DCLK3
# DDR1 = test system: DDR1
# DDR2 = test system: DDR2
# DLK = test system: T5, DLK
# T5 construct: gene MAP3K12
# DMPK2 = test system: T6, DMPK2
# T6 construct: gene CDC42BPG
# DMPK = test system: DMPK
# DRAK1 = test system: T7, DRAK1
# T7 construct: gene STK17A
# DRAK2 = test system: T8, DRAK2
# T8 construct: gene STK17B
# DYRK1A = test system: DYRK1A
# 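Also: KINOMEscan kinase panel screen.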
structure (smiles),measurement,setting,value
COc1ccc(Nc2nccc(N3CCC(NC(=O)Nc4cccc(OC)c4)C3)n2)cc1 (centres unmarked) [GSK1379742],%Inh,CSNK1G1,13%
same,%Inh,CSNK1G2,0%
same,%Inh,CSNK1G3,20%
same,%Inh,CSNK2A1,6%
same,%Inh,CSNK2A2,0%
same,%Inh,CTK,0%
same,%Inh,DAPK1,0%
same,%Inh,DAPK2,0%
same,%Inh,DAPK3,0%
same,%Inh,DCAMKL1,0%
same,%Inh,DCAMKL2,0%
same,%Inh,DCAMKL3,13%
same,%Inh,DDR1,8%
same,%Inh,DDR2,24%
same,%Inh,DLK,46%
same,%Inh,DMPK2,0%
same,%Inh,DMPK,0%
same,%Inh,DRAK1,8%
same,%Inh,DRAK2,0%
same,%Inh,DYRK1A,4%
CC(=O)Nc1nc2cnc(Nc3cc(NC(=O)c4cccc(C5(C#N)CC5)c4Cl)ccc3C)nc2s1,%Inh,CSNK1G1,0%
same,%Inh,CSNK1G2,0%
same,%Inh,CSNK1G3,0%
same,%Inh,CSNK2A1,0%
same,%Inh,CSNK2A2,0%
same,%Inh,CTK,52%
same,%Inh,DAPK1,0%
same,%Inh,DAPK2,0%
same,%Inh,DAPK3,0%
same,%Inh,DCAMKL1,23%
same,%Inh,DCAMKL2,0%
same,%Inh,DCAMKL3,0%
same,%Inh,DDR1,100%
same,%Inh,DDR2,99.4%
same,%Inh,DLK,0%
same,%Inh,DMPK2,0%
same,%Inh,DMPK,0%
same,%Inh,DRAK1,0%
same,%Inh,DRAK2,10%
same,%Inh,DYRK1A,0%
O=C(Nc1cccc(-c2nn3ccccc3c2-c2ccnc(Nc3cccc(F)c3)n2)c1)c1c(F)ccc(F)c1Cl [GSK357952],%Inh,CSNK1G1,0%
same,%Inh,CSNK1G2,0%
same,%Inh,CSNK1G3,25%
same,%Inh,CSNK2A1,41%
same,%Inh,CSNK2A2,12%
same,%Inh,CTK,15%
same,%Inh,DAPK1,0%
same,%Inh,DAPK2,0%
same,%Inh,DAPK3,0%
same,%Inh,DCAMKL1,3%
same,%Inh,DCAMKL2,7%
same,%Inh,DCAMKL3,1%
same,%Inh,DDR1,100%
same,%Inh,DDR2,82%
same,%Inh,DLK,3%
same,%Inh,DMPK2,19%
same,%Inh,DMPK,0%
same,%Inh,DRAK1,3%
same,%Inh,DRAK2,0%
same,%Inh,DYRK1A,6%
COC(=O)Nc1nc2ccc(Oc3ccc(NC(=O)Nc4cc(C(F)(F)F)ccc4F)cc3)cc2n1C.Cl [GW692089],%Inh,CSNK1G1,6%
same,%Inh,CSNK1G2,0%
same,%Inh,CSNK1G3,12%
same,%Inh,CSNK2A1,0%
same,%Inh,CSNK2A2,1%
same,%Inh,CTK,0%
same,%Inh,DAPK1,0%
same,%Inh,DAPK2,0%
same,%Inh,DAPK3,0%
same,%Inh,DCAMKL1,6%
same,%Inh,DCAMKL2,0%
same,%Inh,DCAMKL3,9%
same,%Inh,DDR1,100%
same,%Inh,DDR2,99.9%
same,%Inh,DLK,31%
same,%Inh,DMPK2,0%
same,%Inh,DMPK,0%
same,%Inh,DRAK1,0%
same,%Inh,DRAK2,9%
same,%Inh,DYRK1A,2%
CNC(=O)c1ccccc1Nc1nc(Nc2ccc(N3CCOCC3)cc2)ncc1Cl.Cl [GSK1576028],%Inh,CSNK1G1,66%
same,%Inh,CSNK1G2,85%
same,%Inh,CSNK1G3,56%
same,%Inh,CSNK2A1,99.8%
same,%Inh,CSNK2A2,99.9%
same,%Inh,CTK,34%
same,%Inh,DAPK1,95%
same,%Inh,DAPK2,69%
same,%Inh,DAPK3,89%
same,%Inh,DCAMKL1,52%
same,%Inh,DCAMKL2,31%
same,%Inh,DCAMKL3,81%
same,%Inh,DDR1,95.1%
same,%Inh,DDR2,73%
same,%Inh,DLK,95%
same,%Inh,DMPK2,25%
same,%Inh,DMPK,81%
same,%Inh,DRAK1,95.1%
same,%Inh,DRAK2,60%
same,%Inh,DYRK1A,94.4%
Nc1n[nH]c2cnc(-c3ccccc3)cc12 [SB-642124],%Inh,CSNK1G1,4%
same,%Inh,CSNK1G2,0%
same,%Inh,CSNK1G3,3%
same,%Inh,CSNK2A1,21%
same,%Inh,CSNK2A2,27%
same,%Inh,CTK,0%
same,%Inh,DAPK1,24%
same,%Inh,DAPK2,0%
same,%Inh,DAPK3,27%
same,%Inh,DCAMKL1,13%
same,%Inh,DCAMKL2,0%
same,%Inh,DCAMKL3,10%
same,%Inh,DDR1,2%
same,%Inh,DDR2,18%
same,%Inh,DLK,19%
same,%Inh,DMPK2,0%
same,%Inh,DMPK,31%
same,%Inh,DRAK1,44%
same,%Inh,DRAK2,0%
same,%Inh,DYRK1A,91.4%
CN(C)Cc1ccc(-c2ccc3c(Nc4ccc(Oc5ccccn5)cc4)ccnc3c2)o1 [GW567148],%Inh,CSNK1G1,0%
same,%Inh,CSNK1G2,0%
same,%Inh,CSNK1G3,0%
same,%Inh,CSNK2A1,0%
same,%Inh,CSNK2A2,0%
same,%Inh,CTK,16%
same,%Inh,DAPK1,0%
same,%Inh,DAPK2,0%
same,%Inh,DAPK3,0%
same,%Inh,DCAMKL1,14%
same,%Inh,DCAMKL2,0%
same,%Inh,DCAMKL3,0%
same,%Inh,DDR1,38%
same,%Inh,DDR2,45%
same,%Inh,DLK,69%
same,%Inh,DMPK2,0%
same,%Inh,DMPK,0%
same,%Inh,DRAK1,4%
same,%Inh,DRAK2,0%
same,%Inh,DYRK1A,13%
COc1cc(Nc2nccc(-c3c(-c4cccc(NC(=O)c5c(F)cccc5F)c4)nn4ccccc34)n2)cc(OC)c1OC [GSK323521],%Inh,CSNK1G1,20%
same,%Inh,CSNK1G2,31%
same,%Inh,CSNK1G3,25%
same,%Inh,CSNK2A1,2%
same,%Inh,CSNK2A2,6%
same,%Inh,CTK,0%
same,%Inh,DAPK1,0%
same,%Inh,DAPK2,22%
same,%Inh,DAPK3,19%
same,%Inh,DCAMKL1,9%
same,%Inh,DCAMKL2,11%
same,%Inh,DCAMKL3,11%
same,%Inh,DDR1,90.3%
same,%Inh,DDR2,61%
same,%Inh,DLK,3%
same,%Inh,DMPK2,49%
same,%Inh,DMPK,9%
same,%Inh,DRAK1,0%
same,%Inh,DRAK2,0%
same,%Inh,DYRK1A,13%
c1ccc(-c2n[nH]cc2Nc2ccnc3ccccc23)nc1 [GW694077],%Inh,CSNK1G1,100%
same,%Inh,CSNK1G2,1%
same,%Inh,CSNK1G3,12%
same,%Inh,CSNK2A1,54%
same,%Inh,CSNK2A2,68%
same,%Inh,CTK,0%
same,%Inh,DAPK1,23%
same,%Inh,DAPK2,60%
same,%Inh,DAPK3,66%
same,%Inh,DCAMKL1,23%
same,%Inh,DCAMKL2,0%
same,%Inh,DCAMKL3,12%
same,%Inh,DDR1,0%
same,%Inh,DDR2,10%
same,%Inh,DLK,74%
same,%Inh,DMPK2,0%
same,%Inh,DMPK,0%
same,%Inh,DRAK1,99.4%
same,%Inh,DRAK2,0%
same,%Inh,DYRK1A,99.9%
COc1ccc(-c2coc3ccc(-c4nnc(SCc5ccc(OC)c(C(F)(F)F)c5)o4)cc23)cc1,%Inh,CSNK1G1,0%
same,%Inh,CSNK1G2,24%
same,%Inh,CSNK1G3,0%
same,%Inh,CSNK2A1,22%
same,%Inh,CSNK2A2,24%
same,%Inh,CTK,10%
same,%Inh,DAPK1,15%
same,%Inh,DAPK2,0%
same,%Inh,DAPK3,0%
same,%Inh,DCAMKL1,38%
same,%Inh,DCAMKL2,8%
same,%Inh,DCAMKL3,0%
same,%Inh,DDR1,2%
same,%Inh,DDR2,0%
same,%Inh,DLK,0%
same,%Inh,DMPK2,0%
same,%Inh,DMPK,0%
same,%Inh,DRAK1,0%
same,%Inh,DRAK2,0%
same,%Inh,DYRK1A,0%
